# Shown are actives, neighbours in structure and some others; about 17% of the full set was active somewhere.
# TDP1 inh = blocks human tyrosyl-DNA phosphodiesterase 1; recombinant TDP1, AlphaScreen DNA substrate cleavage; Potency, µM (highest dose often 130 µM), without a hit: at the top dose activity change, negative = inhibition, most hits filed as inhibitors; hit rate 0.28% among 350,000; further: on the % scale 0 is the no-effect control and ±100 the full control effect; nearly all actives have a fitted effect of over 40% in size
# Target sequence (Q9NUW8 whole entry, looked up): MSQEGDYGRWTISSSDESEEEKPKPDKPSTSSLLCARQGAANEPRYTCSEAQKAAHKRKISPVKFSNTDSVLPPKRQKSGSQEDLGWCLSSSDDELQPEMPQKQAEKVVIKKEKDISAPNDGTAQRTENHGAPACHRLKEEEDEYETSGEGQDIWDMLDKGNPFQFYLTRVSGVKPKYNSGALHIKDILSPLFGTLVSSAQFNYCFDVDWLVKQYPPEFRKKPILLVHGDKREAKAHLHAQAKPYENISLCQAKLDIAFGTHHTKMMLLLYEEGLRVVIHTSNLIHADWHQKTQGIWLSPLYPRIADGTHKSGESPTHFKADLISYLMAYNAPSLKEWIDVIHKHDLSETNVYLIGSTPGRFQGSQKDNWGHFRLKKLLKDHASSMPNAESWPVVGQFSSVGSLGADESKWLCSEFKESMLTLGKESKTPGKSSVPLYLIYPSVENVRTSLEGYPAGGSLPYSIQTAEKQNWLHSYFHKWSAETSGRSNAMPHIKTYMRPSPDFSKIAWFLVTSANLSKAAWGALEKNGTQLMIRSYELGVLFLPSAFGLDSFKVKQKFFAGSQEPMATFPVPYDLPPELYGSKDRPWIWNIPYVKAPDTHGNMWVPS
#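 Recombinant E. coli-expressed Tdp1 (1 nM) preincubated with compound 15 min at RT, then 5'-biotin/3'-phosphotyrosine-FITC DNA substrate (15 nM) added for 5 min. AlphaScreen beads (10 ug/ml) added, 10 min RT; tyrosine-FITC cleavage read as signal loss.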
# ClpP mod = qHTS Assay for Activators of ClpP. ATP-dependent Clp protease proteolytic subunit (Bacillus subtilis (strain 168)), P80244. purified B. subtilis ClpP, FRET peptide cleavage, 20 min. Potency, µM (doses to about 57.5 µM), for the others: at the highest dose activity change, negative = active. hit rate 1.9% among 340,000; active means well fitted falling curve with a large enough effect; inconclusive means small, poorly fitted or top-dose-only effect; inactive means no such curve, though single readings can be large or run the other way; further: the source files actives as falling curves though it sought activators and does not explain the sign; nearly all actives have a fitted effect of over 65% in size
#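 Buffer: 100 mM Tris/HCl pH8, 100 mM KCl, 0.05% low protease BSA, 2.5% glycerol, 0.01% Tween-20. ClpP 10 microg/mL final; 20 min RT; delta FRET normalized to ADEP and DMSO controls.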
# TDP1 cell noCPT = qHTS for Inhibitors of human tyrosyl-DNA phosphodiesterase 1 (TDP1): qHTS in cells in absence of CPT; DT40 Tdp1-/- hTDP1 cells, no CPT, ATP luminescence, 48 h; Potency, µM (doses to about 46.2 µM), without a hit: top-dose activity change, negative = growth inhibition, actives largely listed as inhibitors; hit rate 15% among 420,000; AID 686978, 2013; further: on the % scale 0 is the no-effect control and ±100 the full control effect; nearly all actives have a fitted effect of over 55% in size
#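 Stably hTDP1-transfected Tdp1-null chicken DT40 cells were treated with library compounds minus camptothecin and grown for at least 48 hr at 37 °C, after which cellular ATP was quantified by luminescence.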
# TDP1 cell CPT = growth inhibition of DT40 Tdp1-/-;hTDP1 cells with camptothecin (screen for TDP1 inhibitors) | hit rate 12% among 420,000 | chicken DT40 Tdp1-/-;hTDP1 cells + 20 nM CPT, ATP luminescence, 48 h | Potency, µM (doses to about 46.2 µM), inactives show top-dose activity change, negative = growth inhibition, usual class: inhibitors; further: on the % scale 0 is the no-effect control and ±100 the full control effect; nearly all actives have a fitted effect of over 55% in size
#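 Chicken DT40 Tdp1-/- cells complemented with human TDP1, 400 cells/well, exposed to compounds plus 20 nM camptothecin for at least 48 h at 37 C; viability read as ATP content by CellTiter-Glo luminescence.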
# The depositor's hits bear a star; ? = inconclusive; · = no result given; [ ] = remark or other dose. Unless noted, the call rests on the fitted dose curve; in most records, active means well fitted curve in the direction sought with a large enough effect; inconclusive means small, poorly fitted or top-dose-only effect, or another doubt; inactive means no such curve, though single readings can be large; an effect the other way counts as inactive or inconclusive. Potency means the concentration at half of the fitted maximal effect.
SMILES,TDP1 inh,ClpP mod,TDP1 cell noCPT,TDP1 cell CPT
CO/N=C1/c2cc(OC)ccc2O[C@@H](c2cccc(OC)c2)[C@H]1O,6%[21 µM],·,·,·
COc1ccc(CNC(=O)C[C@H]2C[C@H](C(=O)N3CCCCC3)[C@@]3(C)c4[nH]c5cc(CCC(=O)N(C)C)ccc5c4CCN3C2=O)cc1OC,0%[56.1 µM],-1%,-15%,-13%
Cc1ccc(-c2nnc3c4ccccc4c(C)nn23)cc1NC(=O)c1ccccc1Cl,3%,-21%,-27%,3%
CCOC(=O)N1CCc2c(sc3c2C(=O)NC(c2ccccc2)N3)C1 (stereo not drawn),0%,28µM*,3.3µM*,6.5µM*
Cc1ccc(Cn2c(=O)n(Cc3ccccc3)c(=O)c3c(C)c(C)sc32)cc1,2%,0%,1%,9%
O=C(CSc1ncnc2c1oc1ccccc12)Nc1cccc(Cl)c1,6%,1%,-17%,?
Cc1ccccc1-n1c(SCC(N)=O)nc2sc(-c3ccccc3)cc2c1=O,2%,-2%,18µM*,?
Cc1nc2nc(SCC(N)=O)[nH]c2cc1Br,12%,16µM*,-5%,1%
COc1ccc2cc3c(N)nn(C(=O)c4ccc(F)cc4)c3nc2c1,·,-3%,10µM*,?
CC1CCN(CCCNC(=O)c2cc3c(Cl)nc4ccccc4c3s2)CC1,0%,3%,?,?
COC(=O)CC1Oc2ccccc2-n2cc(-c3ccc(F)cc3)nc21 (stereo not drawn),6%,14%,8.2µM*,9.2µM*
CC(C)(C)c1ccc(-c2cn(-c3ccc(Br)cc3)c3[n+]2CCCS3)cc1,5%,·,0.18µM*,0.16µM*
O=S1(=O)c2ccccc2N(Cc2ccccc2)c2ccccc21,5%,-6%,-6%,-1%
CN(C(=O)CSC1=Nc2ccccc2C2=NC(c3ccccc3)C(=O)N12)C1CCCCC1 (stereo not drawn),6%,25µM*,?,21µM*
c1ccc(CSc2ccc(-c3ccco3)nn2)cc1,2%,-5%,-19%,-8%
O=C(COC(=O)c1ccco1)c1ccccc1,10%,·,4%,-19%
Cc1ccc2nc(SCC(=O)N3CCOc4ccc(CN5C[C@@H](C)O[C@@H](C)C5)cc4C3)[nH]c2c1,·,·,?,-6%[9.04 µM]
C/C=C/c1ccc(OCCOCCOc2cccc3cccnc23)c(OC)c1,3%,-2%,15µM*,23µM*
COCCn1c(=O)c(-c2ccc(OC)cc2)nc2cnc(OCc3ccccc3)nc21,·,·,14%,-2%
CCc1nc2c(c(=O)c3ccccc3n2C)c(=O)n1CCc1ccc(OC)cc1,3%,·,·,·
CCCC(=O)C1=C(O)C(C(=O)OC)C(C)(C)CC1=Nc1cccc2ccccc12 (stereo not drawn),3%,-6%,23µM*,?
OC(c1ccc(Cl)c(Cl)c1)c1ncc(-c2ccccc2F)[nH]1 (stereo not drawn),·,0%,?,?
CCN(CC)S(=O)(=O)c1ccc(C(=O)NC(=S)N2CCCCC2C)cc1 (stereo not drawn),·,0%,16µM*,?
Cc1cc(C)cc(C(=O)NC(=S)Nc2ccc(-c3cc4ccccc4oc3=O)cc2)c1,-1%,33%,?,?
Cc1ccc2[nH]c3c(c2c1)CN(C(=O)CN1CCCCC1)CC3,2%,-1%,?,?
SMILES,TDP1 inh,ClpP mod,TDP1 cell noCPT,TDP1 cell CPT
COc1cccc2cc(-c3nc4sc5c(c4c(=O)[nH]3)CCC(C(C)(C)C)C5)c(=O)oc12 (stereo not drawn),3%,-2%,14%,-3%
O=C(c1cc([N+](=O)[O-])ccc1Cl)N1CCN(Cc2ccccc2)CC1,7%,0%,-9%,-10%
Cc1[nH]c2ccccc2c1CCN(Cc1cccnc1)C(=S)Nc1ccc(F)cc1,2%,-1%,16µM*,16µM*
COc1cc(NC(=O)C(OC(=O)CNC(=O)c2ccccc2)c2ccccc2)cc(OC)c1 (stereo not drawn),0%,·,·,·
CC(=O)C(Cc1ccccc1)NC(=O)COC(=O)c1ccc(-n2cnnn2)cc1 (stereo not drawn),1%,-2%,-5%,3%
COc1ccc(Nc2nc(-c3ccccc3O)nc3ccccc23)cc1,·,-10%,18µM*,?
CC(C)Oc1cccc(C(=O)C2CCCN(Cc3cccn3-c3cccnc3)C2)c1 (stereo not drawn),8%,-2%,13µM*,?
O=C(NC(=S)N1CCN(C/C=C/c2ccccc2)CC1)c1ccc(Cl)nc1,3%,1%,15µM*,23µM*
CC(C)c1ccc(NC(=O)C2Cc3ccccc3N2C(=O)c2ccccc2)cc1 (stereo not drawn),4%,0%,5.8µM*,18µM*
CCOc1ccc(-c2cc(CCCC(=O)NCc3cccnc3)no2)cc1,3%,-1%,21µM*,23µM*
O=C(Nc1cccc(Cl)c1)Nc1ccc(Br)cc1F,-5%,-9%,12µM*,21µM*
COc1ccc(NC(=O)COC(=O)C23CC4CC(CC(NC(C)=O)(C4)C2)C3)cc1S(=O)(=O)N1CCOCC1,1%,1%,16µM*,26µM*
CCOc1cc(/C=N\NC(=O)CC(=O)NCCc2ccccc2)ccc1O,-5%,·,0%,-5%
CCOC(=O)COc1c(C(=O)OC)sc2ncccc12,4%,25µM*,4%,4%
COC(=O)C1=CN(c2ccc(Oc3ccccc3)cc2)C(N)=C(C#N)C1c1cccc(F)c1 (stereo not drawn),·,-21%,8.2µM*,?
CCOc1cccc(C2C=C(c3ccc4c(c3)OCO4)NC(c3cccc(Br)c3)N2)c1O (stereo not drawn),2%,-1%,10µM*,10µM*
Cc1ccc2cc3cc(C(=O)Nc4ccc(F)cc4Cl)oc3nc2c1,2%,14%,?,?
COc1ccc(NC(=O)c2ccccc2[N+](=O)[O-])cc1,1%,1%,-9%,-13%
CCN(CC)c1ccc(/C=N/NC(=O)CNC(=O)C2COc3ccccc3O2)c(O)c1 (stereo not drawn),9%,-1%,3.3µM*,5.8µM*
COCCNC(=O)c1cccc(OC2CCN(Cc3ccc(OC(F)F)cc3)CC2)c1,·,·,-26%,4%

# Assay outcomes deposited in PubChem BioAssay by National Center for Advancing Translational Sciences (NCATS).
